# Screen size: about 310,000 compounds; about 14,000 (4.5%) showed an effect of 50% or more. The effect is printed as a negative number. The entries come from a sample that favours strong results as a whole.
# Biological target: human ether-à-go-go-related gene (hERG) potassium channel (human, UniProt Q12809)
# Experiment: primary screen, population patch clamp on CHO cells stably expressing hERG; higher = less effect of the substance
# 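Also: peak tail current of the secondary pulse compared with the same well before compound.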
# Chain of human ether-à-go-go-related gene (hERG) potassium channel (Q12809 whole entry, looked up): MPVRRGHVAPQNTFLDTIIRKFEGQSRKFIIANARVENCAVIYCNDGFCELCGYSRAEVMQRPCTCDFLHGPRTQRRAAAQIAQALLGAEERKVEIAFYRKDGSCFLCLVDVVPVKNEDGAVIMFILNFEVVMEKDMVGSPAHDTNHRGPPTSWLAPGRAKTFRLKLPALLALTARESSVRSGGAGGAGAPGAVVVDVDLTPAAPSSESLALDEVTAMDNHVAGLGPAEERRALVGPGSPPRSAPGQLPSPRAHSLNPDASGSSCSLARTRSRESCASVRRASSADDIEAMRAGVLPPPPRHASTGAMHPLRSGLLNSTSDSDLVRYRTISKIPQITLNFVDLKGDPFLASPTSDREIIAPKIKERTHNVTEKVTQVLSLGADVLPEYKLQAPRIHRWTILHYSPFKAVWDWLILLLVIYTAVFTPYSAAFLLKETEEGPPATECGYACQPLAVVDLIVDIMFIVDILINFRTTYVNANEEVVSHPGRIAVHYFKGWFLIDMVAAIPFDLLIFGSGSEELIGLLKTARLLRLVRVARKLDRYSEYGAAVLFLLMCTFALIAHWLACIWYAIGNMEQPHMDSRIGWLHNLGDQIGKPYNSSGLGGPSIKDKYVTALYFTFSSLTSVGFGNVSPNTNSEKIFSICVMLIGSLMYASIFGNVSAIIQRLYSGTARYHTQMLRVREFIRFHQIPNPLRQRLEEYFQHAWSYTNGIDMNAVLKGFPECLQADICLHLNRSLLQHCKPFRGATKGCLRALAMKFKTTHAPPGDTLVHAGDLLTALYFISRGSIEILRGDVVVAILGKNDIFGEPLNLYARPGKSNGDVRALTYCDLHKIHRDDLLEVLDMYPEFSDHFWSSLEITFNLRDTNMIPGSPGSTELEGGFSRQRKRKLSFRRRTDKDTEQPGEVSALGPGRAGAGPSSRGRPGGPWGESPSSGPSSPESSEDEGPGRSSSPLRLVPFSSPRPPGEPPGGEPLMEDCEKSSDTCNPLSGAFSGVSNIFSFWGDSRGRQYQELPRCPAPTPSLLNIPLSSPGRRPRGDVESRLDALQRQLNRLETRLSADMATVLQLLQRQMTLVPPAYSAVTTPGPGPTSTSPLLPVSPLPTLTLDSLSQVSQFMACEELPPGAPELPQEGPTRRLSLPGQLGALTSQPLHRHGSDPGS
row,Compound,"hERG current change (%, negative = inhibition) at 10uM [%]"
1,COc1cccc(NC(=O)c2sc3ncn(CC(=O)N4CCN(c5ccccn5)CC4)c(=O)c3c2C)c1,-0.877
2,CC(C)CC(=O)NCC(C)NC(=O)CC(C)C (stereo not shown),3.51
3,CCOc1nc(Nc2ccccc2)nc(OCC)n1,-21.7
4,N/C(=N\OC(=O)c1ccccc1Br)c1ccc([N+](=O)[O-])cc1,-14.4
5,CCn1cc(C(=O)O)c(=O)c2cc3c(cc21)OCO3,20.5
6,CCOC(=O)N1CCC(N2C(=O)c3ccccc3C2Nc2ccc(S(=O)(=O)N(CC)CC)cc2)CC1 (stereo not shown),-62.6
7,CN(Cc1ccccc1)C(=O)C1CCN(S(=O)(=O)c2ccc(-n3cnnn3)cc2)CC1,-75.2
8,CC(C)(C)C(=O)N1CCN(c2ccc(Cl)cc2[N+](=O)[O-])CC1,-39.3
9,Cc1cc(OCCCn2ccnc2)ccc1[N+](=O)[O-].O=C(O)C(=O)O,-2.51
10,COc1ccc(NS(=O)(=O)c2cccc(C(=O)N3CCCCCCC3)c2)cc1,-28.9
11,Cn1c(CN2CCN(c3ccc(Cl)cc3)CC2)nc2ccccc21,-14.3
12,Cc1cc(N2CCOCC2)n2cc(-c3ccc(F)cc3)nc2n1,-69
13,O=C(/C=C/c1ccc(Cl)cc1)NCCCN1CCOCC1,-71
14,O=C(COC(=O)c1cccs1)Nc1ccc(F)c(F)c1,12.2
15,CC(C)(C)NC(=O)c1cc(-c2ccccc2)n[nH]1,11.5
16,Cc1ccc(C(=O)N/N=C2\SCC(=O)N2c2cc(C)ccc2C)cc1,8.16
17,O=C1CCCCC1C(Nc1ccc(Br)cc1)c1ccccc1 (stereo not shown),4.34
18,O=C(Nc1nnc(C2=COCCO2)o1)c1ccc(S(=O)(=O)N2CCCC2)cc1,17.2
19,COc1ccc(-c2nc(SCC(=O)N3CCOCC3)n[nH]2)cc1,-4.25
20,Cc1cccc(Nc2c3c(nc4ccccc24)CCC3)c1.Cl,-71.5
21,O=C(c1ccc2c(c1)OCO2)C1CCCN(CC2CCCCC2)C1 (stereo not shown),-71.8
22,CS(=O)(=O)N1CCCC(C(=O)NCc2ccc(F)cc2Cl)C1 (stereo not shown),2.22

row,Compound,"hERG current change (%, negative = inhibition) at 10uM [%]"
1,O=[N+]([O-])c1ccc(Oc2ccc(/C=N/O)cc2)nc1,0.3
2,CCN(CC)C(=O)c1n[nH]c(=O)c2ccccc12,4
3,COc1ccc(CC(=O)Nc2nc3ccccc3s2)cc1S(=O)(=O)N1CCOCC1,-65.9
4,COc1ccc(-c2ocnc2C(=O)NCc2nn(-c3ccccc3)nc2C)cc1,5.05
5,COC(=O)C1=C(N)Oc2cc(C)n(Cc3cccnc3)c(=O)c2C1c1ccc(OC)c(OC)c1 (stereo not shown),-19
6,c1ccc(N2CCN(c3ncnc4sc5c(c34)CCC5)CC2)cc1,12.4
7,CN1CCCN(C(=O)/C=C/c2ccc(Cl)cc2Cl)CC1.Cl,-67
8,CN1CCC(N(C)C(=S)NC(=O)c2cc(-c3cccc(Br)c3)nc3ccccc23)CC1,-15.3
9,CCOc1cc(C)nc(N2CCC(C(=O)Nc3ccccc3OCC)CC2)n1,5.62
10,COc1ccc(C(c2nnnn2Cc2cccs2)N2CCN(c3ccc(F)cc3)CC2)cc1OC (stereo not shown),-69.4
11,CCOc1ccc(C(C(=O)NC2CCCCC2)N(CCOC)C(=O)c2snc(C(N)=O)c2N)cc1 (stereo not shown),-47.5
12,O=c1[nH]c(=O)n(-c2cccc(F)c2)c(O)c1/C=C1\C=Nc2ccccc21,14
13,CC(C)(C)N(NC(=O)OCc1ccccc1)C(=O)c1ccccc1Cl,-17.5
14,CC1=NNC(=O)C1CC(=O)N/N=C/C(Br)=C/c1ccccc1 (stereo not shown),9.09
15,COc1ccc(CN2CCN(S(=O)(=O)c3ccccc3)CC2)c(OC)c1OC,3.14
16,COc1ccc(CNC(=O)c2ccc(CS(=O)Cc3ccc(Cl)cc3)o2)cc1 (stereo not shown),-84.6
17,O=C(CN1C(=O)c2cccnc2Oc2ccc(Cl)cc21)NC1CCCCC1,-13.1
18,CCOc1cc(/C=N/O)ccc1OS(=O)(=O)c1ccc(C)cc1,-5.21
19,COc1ccc(NC(=O)CSc2cn[nH]n2)cc1OC,31.4
20,O=C(COc1ccc(CO)cc1)Nc1ccc(F)cc1,0.156
21,CCOc1ccc(CSC(=N)N)cc1Cl.Cl,-15.2
22,COc1ccc(/C=C/C(=O)c2cccc(-n3cnnn3)c2)cc1O,13.5

row,Compound,"hERG current change (%, negative = inhibition) at 10uM [%]"
1,COc1c2c(nc3occc13)C(CC=C(C)C)(OC)C(O)CC2 (stereo not shown),5.5
2,CNC(=O)COc1coc(CN2CCN(c3ccc(OC)cc3)CC2)cc1=O,1.11
3,CCOC(=O)C1CCN(CC(C)(C)NS(=O)(=O)c2ccccc2)CC1,11.5
4,Cc1cccc(C(=O)Oc2ccc(/C=N/NC(=O)c3ccc(O)cc3)cc2)c1,28.6
5,OCc1nc2ccccc2n1Cc1ccc(Cl)cc1,8.87
6,Cc1ccc(CC(=O)N2CCN(C(=O)c3ccco3)CC2)cc1,-7.76
7,O=C(CN(Cc1ccco1)C(=O)Cn1nnc(-c2cccs2)n1)NCc1ccccc1,-51.7
8,Cc1cccc(NC(=O)CCc2nc3sc4c(c3c(=O)[nH]2)CCCC4)c1,10.8
9,O=C1CN(C(=O)COc2ccc(F)cc2Cl)c2ccccc2N1,-19.5
10,CC(C)(C)c1ccc(NC(=O)CN2C(=O)NC(C)(C3CC3)C2=O)cc1 (stereo not shown),-25.5
11,COc1ccc(/C=C(/NC(=O)c2ccccc2)C(=O)N2CCCC2)cc1,2.89
12,COC(=O)c1cccc(S(=O)(=O)N2CCC(n3nnc4cc(F)ccc43)CC2)c1,-34.3
13,COc1ccc(C(=O)NCC(=O)N2CCN(C(=O)c3ccco3)CC2)cc1,-13.7
14,O=C(Oc1ccccc1)n1c(=S)oc2ccccc21,12.2
15,O=C(COC(=O)c1cc([N+](=O)[O-])ccc1NCCO)c1ccccc1,-15.9
16,COc1ccc(CCNC(=O)Cn2c(=O)n(CC3CCCO3)c(=O)c3ccccc32)cc1OC (stereo not shown),-0.738
17,Cc1ccc(-c2cnn(-c3cccc(C(F)(F)F)c3)c2N)cc1,-3.62
18,CCSC1=N/C(=C\c2ccccc2)C(=O)N1c1ccc(OC)cc1,6.36
19,COc1ccc(OCC(O)CN(C)C(=O)/C=C/c2cccc([N+](=O)[O-])c2)cc1 (stereo not shown),-80.5
20,O=S(=O)(NCC1CCCO1)c1cccc(S(=O)(=O)N2CCCC2)c1 (stereo not shown),-14
21,Cc1nonc1NC(=O)CSc1nnc(-c2ccoc2C)n1C,4.89
22,C=CCOc1nc2c(c(=O)n(C)c(=O)n2C)n1Cc1ccccc1Cl,-6.73

row,Compound,"hERG current change (%, negative = inhibition) at 10uM [%]"
1,O=C(c1csc2c1CCCC2)N1CCN(c2ncccn2)CC1,-25.1
2,O=C(Cn1cnc2c(cnn2-c2ccccc2)c1=O)Nc1cc(S(=O)(=O)N2CCOCC2)ccc1Cl,-32.2
3,Cc1sc2nc(CN3CCCC3)nc(N3CCN(S(=O)(=O)c4cccc(F)c4)CC3)c2c1C,-70.1
4,O=C(c1cccc(C(F)(F)F)c1)C1CCCN(C(=O)CCc2cnccn2)C1 (stereo not shown),-15.6
5,Cc1cccc(C)c1NC(=O)CN(C)C(=O)C1CCN(c2ncnc3sc(C)c(C)c23)CC1,-46.7
6,CC(OC(=O)C1CCN(S(=O)(=O)c2ccc(Cl)cc2)CC1)C(=O)N1CCc2ccccc21 (stereo not shown),-16.4
7,CCc1ccc(NC(=O)C[n+]2cc(-c3ccc(C)cc3)n3c2CCC3)cc1.[Cl-],-63.1
8,O=C(CSc1nnc(CNC(=O)c2cccs2)o1)NC1CCCCC1,-24
9,O=C(/C=C/c1ccc(Cl)cc1)N1CCN(c2ccccn2)CC1,-32.3
10,COC(=O)c1ccccc1NC(=O)CN1CCCCC1,9.99
11,O=C(O)CNC1=NCCCCC1,0.366
12,O=C(NCc1cccs1)c1ccc(CS(=O)Cc2cccc(Cl)c2)o1 (stereo not shown),-39.6
13,COc1ccccc1C(=O)Nc1ccnn1C1CCN(CCCc2ccccc2)CC1,-78.3
14,O=C(Nc1cccnc1)c1ccc(Cl)c(S(=O)(=O)N2CCCCCC2)c1,-31.6
15,COc1ccccc1OCCNCC(O)COc1cccc2[nH]c3ccccc3c12 (stereo not shown),-65.6
16,CCCCOC(=O)NS(=O)(=O)c1sc(CC(C)C)cc1-c1ccc(Cn2c(CC)nc3c(C)cc(C)nc32)cc1,5.9
17,COc1ccc(NC(=O)CN2CCN(c3ccc(F)cc3)CC2)cc1Cl,-5.96
18,O=C(O)CSc1ccnc2cc(Cl)ccc12,16.2
19,CCN(CC)CCn1c(NS(=O)(=O)c2ccc(C)cc2)nc2ccccc21,-51
20,CC(=O)N1CCC2(CC1)CC(=O)c1cc(OCC(=O)NCc3ccc(C)cc3)ccc1O2,-21.3
21,CN(C)c1nc(OCC(=O)NC(C)(C)C)nc(N(C)C)n1,8.21
22,C/C(=N\Nc1nccnc1Cl)c1ccc([N+](=O)[O-])cc1,-4.09

# Reference: article PMC4336329 (PLoS ONE, 2015)
